From PubChem BioAssay
Sfp inh – Sfp phosphopantetheinyl transferase inhibition; AID 1490; Biochemical Sfp PPTase activity, qHTS; 310,000 compounds, 3.5% hits; Q9F4F7; Potency, µM, for inactives: largest response in the series, negative = inhibition, hits mostly inhibitors;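 also: the enzyme is Sfp with the accession as filed and its product quenches rhodamine fluorescence; 0% = enzyme reaction without inhibitor and -100% = no enzyme wells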
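With Hepes-Na pH 7.6 buffer containing 10 mM MgCl2, Sfp (15 nM) modified BHQ-2-YbbR (12.5 uM) using rhodamine-CoA (5 uM). Two reads 30 minutes apart at 525/598 nm yielded each well's rate.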
PLK1 PBD inh – PLK1 (human) polo-box domain binding inhibition | P53350 | Plk1 PBD binding of FITC phosphopeptide, fluorescence polarization | Potency, µM, for the others: max response, negative = inhibition, hits mostly inhibitors | 360,000 compounds, 2.8% hits; also: series mostly up to about 57 µM; % is scaled to controls: 0 for no effect and ±100 for the full control effect; nearly all actives have a fitted effect of over 65% in size
Target sequence (P53350 whole entry, looked up, the tested form may be a part): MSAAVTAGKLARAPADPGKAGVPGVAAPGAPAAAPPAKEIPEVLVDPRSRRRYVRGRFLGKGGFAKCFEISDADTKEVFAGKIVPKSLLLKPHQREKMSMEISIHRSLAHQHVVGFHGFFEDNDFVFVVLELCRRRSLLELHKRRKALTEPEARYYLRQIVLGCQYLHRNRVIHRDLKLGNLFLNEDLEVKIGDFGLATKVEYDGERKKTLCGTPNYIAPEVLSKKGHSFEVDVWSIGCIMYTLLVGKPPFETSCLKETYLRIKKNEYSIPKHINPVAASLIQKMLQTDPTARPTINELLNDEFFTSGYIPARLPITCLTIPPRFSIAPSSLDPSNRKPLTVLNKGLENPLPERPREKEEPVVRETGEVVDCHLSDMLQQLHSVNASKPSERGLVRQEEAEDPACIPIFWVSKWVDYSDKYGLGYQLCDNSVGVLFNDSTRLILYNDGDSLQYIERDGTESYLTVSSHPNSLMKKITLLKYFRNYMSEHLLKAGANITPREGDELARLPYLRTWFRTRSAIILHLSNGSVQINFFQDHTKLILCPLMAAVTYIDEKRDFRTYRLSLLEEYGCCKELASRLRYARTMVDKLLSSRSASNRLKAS
BAZ2B block – inhibitors of human BAZ2B bromodomain | Q9UIF8 | AlphaScreen BAZ2B-H3K14Ac peptide displacement | Potency, µM (doses to about 114 µM), for the others: at the highest dose activity change, negative = inhibition, most hits filed as inhibitors | 360,000 compounds, 4.4% hits | AID 504333; also: % is scaled to controls: 0 for no effect and ±100 for the full control effect; nearly all actives have a fitted effect of over 60% in size
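AlphaScreen displacement of biotin-H3(5-23)K14Ac peptide (50 nM final) from BAZ2B (50 nM final) in PBS pH 7.4, 0.01% Tween-20; complex preformed 30 min RT, then compounds (top 110 uM) 30 min RT, beads 20 min dark.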
JMJD2A Tudor – blocks the human JMJD2A Tudor domain. O75164. AlphaScreen JMJD2A-Tudor / H3K4me3 peptide binding. Potency, µM (highest dose often 114 µM), for inactives: at the top dose activity change, negative = inhibition, most hits filed as inhibitors. 390,000 compounds, 4.4% hits. AID 504339; also: % is scaled to controls: 0 for no effect and ±100 for the full control effect; nearly all actives have a fitted effect of over 50% in size
G9a block – G9a (human) methyltransferase inhibition; Q96KQ7; G9a H3K9 monomethylation, AlphaScreen, 2 h; Potency, µM (series often up to 102 µM), for inactives: at the highest dose activity, negative = inhibition, most hits filed as inhibitors; 350,000 compounds, 8.8% hits; AID 504332; also: % is scaled to controls: 0 for no effect and ±100 for the full control effect; nearly all actives have a fitted effect of over 75% in size
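Chemiluminescent proximity detection of H3K9 monomethylation, read after 10 min bead incubation in the dark. Reaction: 20 nM G9a, 500 nM biotin-H3K9 peptide, 20 uM SAM cofactor, 2 h, room temperature, following 15 min enzyme-compound preincubation.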
HP1b binding inh – blocks HP1-beta chromodomain binding to methylated histone tails; P83916; AlphaScreen HP1-beta / biotin-H3K9me3 peptide binding; Potency, µM (top dose mostly 114 µM), for the others: top-dose activity change, negative = inhibition, most hits filed as inhibitors; 390,000 compounds, 0.56% hits; AID 540317; also: nearly all actives have a fitted effect of over 70% in size
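HP1-beta protein (50 nM final) preincubated 30 min at room temperature with biotinylated H3(1-18)K9me3 peptide (50 nM) in PBS pH 7.4, 0.01% Tween-20, then compound added for 30 min. AlphaScreen streptavidin donor/nickel chelate acceptor beads (10 ug/mL final), 30 min dark, luminescence read.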
* marks the source's active call; other numbers are inactive results; u = inconclusive; x = no result given; [ ] = dose if it differs, or a comment. Sampled rows, rich in hits. Any-hit rate of the full collection: about 12%. Calls follow the shape of the dose curve; as a rule, active = well fitted curve in the direction sought with a large enough effect; inconclusive = small, poorly fitted or top-dose-only effect, or another doubt; inactive = no such curve, though single readings can be large; an effect the other way counts as inactive or inconclusive. Potency is read from the fitted curve at half-maximal effect.

SMILES	Sfp inh	PLK1 PBD inh	BAZ2B block	JMJD2A Tudor	G9a block	HP1b binding inh
O=C(COc1ccccc1)N1CCN(C(=O)c2ccc([N+](=O)[O-])cc2)CC1	-2%	-1%	-7%	-26%	x	46%
Cc1noc(C)c1C(=O)N1CCC[C@@]2(CCN(C(=O)Nc3ccccc3)C2)C1	6%	x	x	x	8%[12.7 µM]	x
CN(C)CCCN(C(=O)c1ccc(S(=O)(=O)N2CCCC2)cc1)c1nc2ccc(Br)cc2s1	-13%	1%	u	u	50µM*	14%
N#Cc1ccsc1NC(=O)COC(=O)CCS(=O)(=O)c1ccccc1	x	-19%	x	-25%	x	4%[57 µM]
COc1ccccc1/C=C/C=N/n1c(-c2ccco2)n[nH]c1=S	u	u	u	28µM*	1.3µM*	-22%
Cc1c(C(=O)NN)nn(-c2ccc(F)cc2)c(=O)c1C#N	6%	1%	0%	-11%	-18%	43%
COC(=O)/C(=C1/OC(=O)C(c2ccccc2)=C1O)c1ccccc1	-8%	x	x	x	x	x
CCc1cccc(C)c1NC(=O)C(NS(=O)(=O)c1ccc2c(c1)CCC(=O)N2)c1ccccc1 (stereo unspecified)	x	x	-6%	-9%	-3%[59 µM]	28%
Cc1c(NC(=O)Nc2cccc(C(F)(F)F)c2)sc2nc3n(c(=O)c12)CCC(C)CC3 (stereo unspecified)	x	x	2%	-5%	3%[59 µM]	31%
O=c1[nH]c(N/N=C/c2cc3c(cc2[N+](=O)[O-])OCO3)nc2ccccc12	u	2%	-36%	-7%	18µM*	48%
Nc1c(C(=O)NCCc2ccc(Cl)cc2)sc2ccc(S(=O)(=O)N3CCCCC3)cc12	18%	x	10%	x	-24%[59 µM]	x
COc1ccc(N2C(=O)CSC23C(=O)N(CC(=O)NCCc2ccccc2)c2ccccc23)cc1 (stereo unspecified)	x	x	6%[57.1 µM]	-9%	-3%[59 µM]	26%
N#Cc1ccc(C(=O)OCC(=O)N2CCOCC2)cc1	17%	-1%	-25%	1%	50µM*	29%
Cc1cccc(NC(=O)CSc2nnc(-c3ccco3)c(-c3ccco3)n2)c1C	32µM*	15µM*	35µM*	50µM*	22%[0.501 µM]	u
COc1ccc(C(=O)N2CCN(Cc3cc(OC)ccc3OC)CC2)cc1	u	2%	u	50µM*	32µM*	u
N#CCCn1cnc2c(=S)nc[nH]c21	u	-11%	-33%	35µM*	u	7%
CCOC(=O)c1c(C2COc3ccccc3O2)csc1NC(=O)c1ccco1 (stereo unspecified)	u	2.5µM*	u	32µM*	1.6µM*	18µM*
CC(Oc1ccc(F)cc1)C(=O)Nc1ccc(N2CCOCC2)cc1N1CCOCC1 (stereo unspecified)	x	-5%	-34%	-16%	56µM*	4%
CCN(CC)CCOCCOc1ccccc1F	-11%	-1%	u	-17%	-6%	15%
COCc1cc(C)nc(N2CCN(Cc3ccccc3)CC2)c1C#N	-3%	1%	34%	7%	50µM*	23%
Brc1cccc(OCCN2CCOCC2)c1	-17%	-18%	50µM*	5.6µM*	8.9µM*	u
COC(=O)C(NS(=O)(=O)CCl)C(C)C (stereo unspecified)	10%	x	x	-12%	x	12%
COc1ccc(/C=N/Nc2ccccc2C(=O)O)cc1Cn1cc([N+](=O)[O-])cn1	6%	-14%	50µM*	u	22µM*	-15%
O=C(NC(=S)N1CCCCC1)c1csc([N+](=O)[O-])c1	-3%	u	-32%	-13%	25µM*	-21%
O=C(Oc1ccc2ccc(O)cc2c1)C1CCCCC1	5%	4.2µM*	-22%	u	-28%	u
SMILES	Sfp inh	PLK1 PBD inh	BAZ2B block	JMJD2A Tudor	G9a block	HP1b binding inh
O=C1Nc2ccc(Cl)cc2[C@@](C#CC2CC2)(C(F)(F)F)O1	17%	x	2%	x	-8%[59 µM]	x
O=C(O)c1ccc(Nc2nc(-c3cccnc3)cs2)cc1	89µM*	-10%	1%	-7%	u	10%
O=C(NCCN1CCOCC1)c1cc(Cl)ccc1Cl	1%	-13%	-1%	-15%	19%	27%
CCC(NC(=O)Nc1cccc(C)c1)c1c(-n2cccc2)sc2c1CCN(C)C2 (stereo unspecified)	x	x	-38%	u	-31%[59 µM]	3%
CC(=O)N1CCc2cc(S(=O)(=O)CCC(=O)Nc3ccc(C)cc3Br)ccc21	x	x	x	-8%	u	31%
CC(=O)OC[C@H]1O[C@@H](O/N=C(\C)CCN2CCCc3nc(C)c(C)cc32)[C@H](OC(C)=O)[C@@H](OC(C)=O)[C@H]1OC(C)=O	-4%	x	x	x	x	x
CCCCNC(=O)CCC(=O)N1CCN(C(c2ccccc2)c2ccccc2)CC1	20%	0%	79µM*	-1%	2%	69%
O=C(Nc1ccc(C2=NCCN2)cc1)c1ccc(C(=O)Nc2ccc(C3=NCCN3)cc2)c(Cl)c1	9%	11%	-28%	56µM*	25µM*	u
O=c1cc2oc3cc(O)c(O)cc3c(-c3ccccc3[N+](=O)[O-])c-2cc1O	35µM*	-24%	1.1µM*	0.71µM*	1.4µM*	0.79µM*
CN(C)C(CNC(=O)c1cc(S(=O)(=O)N2CCOCC2)ccc1Cl)c1cccs1 (stereo unspecified)	x	-1%	x	-28%	x	29%
CCN1C(=O)/C(=C\c2cccn2-c2ccc([N+](=O)[O-])cc2)N(CC)C1=S	13%	-19%	-12%	-24%[57.1 µM]	9%[59 µM]	26%
COc1ccccc1OCC(=O)N(Cc1nnc(-c2ccccc2Cl)o1)C1CC1	x	-2%	-1%	-4%	-25%[59 µM]	18%
CC(=O)Nc1ccc(S(=O)(=O)Nc2nc3ccccc3nc2Sc2nncn2C)cc1	u	u	23%	-20%	u	26%
Cc1nc(SCc2ccc(O)c([N+](=O)[O-])c2)n[nH]1	u	-15%	-4%	u	6.3µM*	11%[57 µM]
CC1=CC(=O)C(C(C)=Nc2ccccc2Cl)C(=O)O1 (stereo unspecified)	19%	-6%	1%	u	50µM*	-12%
N#Cc1c(N)n(-c2ccc(C(=O)O)cc2)c2nc3ccccc3nc12	18%	0%	2%	7%	-5%[59 µM]	39%
Cc1ccc(S(=O)(=O)Nc2cc(C(F)(F)F)ccc2N2CCOCC2)c(C)c1	-9%	-7%	8%	-8%	50µM*	32%
CCOC(=O)C1CCCN(CC(=O)Nc2cccc(C(C)=O)c2)C1 (stereo unspecified)	u	-4%	50µM*	22µM*	18µM*	u
NS(=O)(=O)c1cccnc1Nc1c(Cl)cccc1Cl	10%	-9%	-4%	-14%[57.1 µM]	-4%[2.33 µM]	13%
Cc1ccccc1CNC(=O)Cn1ncn2nc(-c3cccs3)cc2c1=O	x	x	-16%	5%	-12%[59 µM]	53%
Cc1cc(NC(=O)c2cc([N+](=O)[O-])cc([N+](=O)[O-])c2C)no1	79µM*	-13%	u	-26%	x	10%
